Our source for the binding signal values is paper PMC11006913.

Experiment in all cases: PBM; 200 nM protein, PBS
Common to all, as to conditions: dsDNA, one strand shown

Test [1] has as its target HOXA4 (Homo sapiens, UniProt Q00056 201-287, W262R).
The target of test [2] is HOXC10 (Homo sapiens, UniProt Q9NYD6 254-340).
Test [3] has as its target HOXA4 (Homo sapiens, UniProt Q00056 201-287, R217L).
The target in test [4] is HOXA4 (Homo sapiens, UniProt Q00056 201-287).
For test [5], the target named is HOXC10 (Homo sapiens, UniProt Q9NYD6 254-340, K271E).
Sequence of HOXC10 (Homo sapiens, UniProt Q9NYD6 254-340, K271E) (Q9NYD6 254-340 K271E): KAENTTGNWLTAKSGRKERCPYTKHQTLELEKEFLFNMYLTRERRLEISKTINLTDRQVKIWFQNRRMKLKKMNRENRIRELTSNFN
Test [6] deals with HOXA4 (Homo sapiens, UniProt Q00056 201-287, W262F).
Sequence of HOXA4 (Homo sapiens, UniProt Q00056 201-287, W262F) (Q00056 201-287 W262F): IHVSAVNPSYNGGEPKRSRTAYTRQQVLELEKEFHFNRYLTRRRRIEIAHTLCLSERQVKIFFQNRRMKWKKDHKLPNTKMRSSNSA
The target of test [7] is HOXB6 (Homo sapiens, UniProt P17509 132-218, K202E).
Sequence of HOXB6 (Homo sapiens, UniProt P17509 132-218, K202E) (P17509 132-218 K202E): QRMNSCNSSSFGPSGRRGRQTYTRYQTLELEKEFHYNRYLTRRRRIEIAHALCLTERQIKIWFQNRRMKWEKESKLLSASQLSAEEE
The target in test [8] is MSX2 (Homo sapiens, UniProt P35548 130-214, R199I).
Sequence of MSX2 (Homo sapiens, UniProt P35548 130-214, R199I) (P35548 130-214 R199I): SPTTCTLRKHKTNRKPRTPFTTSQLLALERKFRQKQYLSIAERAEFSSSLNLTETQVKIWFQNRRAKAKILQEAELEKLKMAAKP
Test [9] has as its target MSX2 (Homo sapiens, UniProt P35548 130-214).
For test [10], the target named is MSX2 (Homo sapiens, UniProt P35548 130-214, F161Y).
Sequence of MSX2 (Homo sapiens, UniProt P35548 130-214, F161Y) (P35548 130-214 F161Y): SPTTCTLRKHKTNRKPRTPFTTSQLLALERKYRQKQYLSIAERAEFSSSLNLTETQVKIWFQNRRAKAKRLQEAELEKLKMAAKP
Test [11] deals with HOXB6 (Homo sapiens, UniProt P17509 132-218).
Sequence of HOXB6 (Homo sapiens, UniProt P17509 132-218) (P17509 132-218): as the sequence (P17509 132-218 K202E) above, with E71K counted along it
The target of test [12] is PRRX1 (Homo sapiens, UniProt P54821 80-166, F113S).
Sequence of PRRX1 (Homo sapiens, UniProt P54821 80-166, F113S) (P54821 80-166 F113S): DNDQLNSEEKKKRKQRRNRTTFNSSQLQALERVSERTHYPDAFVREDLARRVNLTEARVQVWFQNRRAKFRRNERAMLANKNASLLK
Test [13] addresses HOXA2 (Homo sapiens, UniProt O43364 129-215, R185T).
The target of test [14] is HOXA2 (Homo sapiens, UniProt O43364 129-215, R185K).
Sequence of HOXA2 (Homo sapiens, UniProt O43364 129-215, R185K) (O43364 129-215 R185K): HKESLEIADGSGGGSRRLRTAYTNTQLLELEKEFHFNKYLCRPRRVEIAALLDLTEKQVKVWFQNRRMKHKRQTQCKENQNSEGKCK
Test [15] addresses HOXA2 (Homo sapiens, UniProt O43364 129-215, Y150S).
For test [16], the target named is PRRX1 (Homo sapiens, UniProt P54821 80-166).
Sequence of PRRX1 (Homo sapiens, UniProt P54821 80-166) (P54821 80-166): as the sequence (P54821 80-166 F113S) above, with S34F counted along it
Test [17] deals with HOXA2 (Homo sapiens, UniProt O43364 129-215).
Sequence of HOXA2 (Homo sapiens, UniProt O43364 129-215) (O43364 129-215): as the sequence (O43364 129-215 R185K) above, with K57R counted along it
The target of test [18] is ALX4 (Homo sapiens, UniProt Q9H161 200-286).
Sequence of ALX4 (Homo sapiens, UniProt Q9H161 200-286) (Q9H161 200-286): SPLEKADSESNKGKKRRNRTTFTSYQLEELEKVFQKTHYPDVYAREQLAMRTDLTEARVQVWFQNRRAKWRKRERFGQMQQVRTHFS
Test [19] has as its target ALX4 (Homo sapiens, UniProt Q9H161 200-286, Q225E).
Test [20] addresses T1, SIX6 (Homo sapiens, UniProt O95475 114-200, L167I).
T1 sequence: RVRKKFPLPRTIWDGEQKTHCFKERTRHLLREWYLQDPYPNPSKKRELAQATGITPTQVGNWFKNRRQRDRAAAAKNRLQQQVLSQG

In test [21] the target is T2, SIX6 (Homo sapiens, UniProt O95475 114-200, T139Q).
T2 sequence: T1 sequence with T26Q, I54L

The target of test [22] is T3, SIX6 (Homo sapiens, UniProt O95475 114-200, L167V).
T3 sequence: T1 sequence with I54V

Test [23] addresses HOXC9 (Homo sapiens, UniProt P31274 178-260, K195R).
Test [24] addresses HOXC9 (Homo sapiens, UniProt P31274 178-260).
In test [25] the target is HOXC9 (Homo sapiens, UniProt P31274 178-260, R193K).
Sequence of HOXC9 (Homo sapiens, UniProt P31274 178-260, R193K) (P31274 178-260 R193K): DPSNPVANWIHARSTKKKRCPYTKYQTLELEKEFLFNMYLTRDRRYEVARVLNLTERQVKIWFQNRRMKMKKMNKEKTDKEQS
Test [26] deals with HOXC9 (Homo sapiens, UniProt P31274 178-260, R222W).
Sequence of HOXC9 (Homo sapiens, UniProt P31274 178-260, R222W) (P31274 178-260 R222W): as the sequence (P31274 178-260 R193K) above, with K16R, R45W counted along it
Test [27] has as its target ALX3 (Homo sapiens, UniProt O95076 139-225, N203Q).
Test [28] addresses ALX3 (Homo sapiens, UniProt O95076 139-225).
Test [29] concerns the target ALX3 (Homo sapiens, UniProt O95076 139-225, L168Q).
The target of test [30] is ALX3 (Homo sapiens, UniProt O95076 139-225, L168V).
Sequence of ALX3 (Homo sapiens, UniProt O95076 139-225, L168V) (O95076 139-225 L168V): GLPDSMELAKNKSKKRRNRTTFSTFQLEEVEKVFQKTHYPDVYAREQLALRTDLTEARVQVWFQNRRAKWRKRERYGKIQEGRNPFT
Test [31] has as its target ALX3 (Homo sapiens, UniProt O95076 139-225, N203S).

Numbering of substitutions follows the chain as printed.

Sequence of HOXC10 (Homo sapiens, UniProt Q9NYD6 254-340) (Q9NYD6 254-340): as the sequence (Q9NYD6 254-340 K271E) above, with E18K counted along it
Sequence of HOXA4 (Homo sapiens, UniProt Q00056 201-287, R217L) (Q00056 201-287 R217L): as the sequence (Q00056 201-287 W262F) above, with R17L, F62W counted along it
Sequence of HOXA4 (Homo sapiens, UniProt Q00056 201-287, W262R) (Q00056 201-287 W262R): as the sequence (Q00056 201-287 W262F) above, with F62R counted along it
Sequence of HOXA4 (Homo sapiens, UniProt Q00056 201-287) (Q00056 201-287): as the sequence (Q00056 201-287 W262F) above, with F62W counted along it
Sequence of ALX3 (Homo sapiens, UniProt O95076 139-225) (O95076 139-225): as the sequence (O95076 139-225 L168V) above, with V30L counted along it
Sequence of MSX2 (Homo sapiens, UniProt P35548 130-214) (P35548 130-214): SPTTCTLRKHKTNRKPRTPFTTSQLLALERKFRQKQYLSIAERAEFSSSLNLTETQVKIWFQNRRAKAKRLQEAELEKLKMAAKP
Sequence of ALX3 (Homo sapiens, UniProt O95076 139-225, N203Q) (O95076 139-225 N203Q): as the sequence (O95076 139-225 L168V) above, with V30L, N65Q counted along it
Sequence of ALX4 (Homo sapiens, UniProt Q9H161 200-286, Q225E) (Q9H161 200-286 Q225E): as the sequence (Q9H161 200-286) above, with Q26E counted along it
Sequence of HOXC9 (Homo sapiens, UniProt P31274 178-260, K195R) (P31274 178-260 K195R): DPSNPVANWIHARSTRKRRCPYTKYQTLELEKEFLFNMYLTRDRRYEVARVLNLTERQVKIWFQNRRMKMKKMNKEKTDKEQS
Sequence of HOXC9 (Homo sapiens, UniProt P31274 178-260) (P31274 178-260): as the sequence (P31274 178-260 R193K) above, with K16R counted along it
Sequence of ALX3 (Homo sapiens, UniProt O95076 139-225, L168Q) (O95076 139-225 L168Q): as the sequence (O95076 139-225 L168V) above, with V30Q counted along it
Sequence of ALX3 (Homo sapiens, UniProt O95076 139-225, N203S) (O95076 139-225 N203S): as the sequence (O95076 139-225 L168V) above, with V30L, N65S counted along it
Sequence of HOXA2 (Homo sapiens, UniProt O43364 129-215, R185T) (O43364 129-215 R185T): as the sequence (O43364 129-215 R185K) above, with K57T counted along it
Sequence of HOXA2 (Homo sapiens, UniProt O43364 129-215, Y150S) (O43364 129-215 Y150S): as the sequence (O43364 129-215 R185K) above, with Y22S, K57R counted along it

For the sequence CCCTCTCG, the binding signal is 9.84 upbm affinity estimate (log intensity, higher = more binding, comparable within an allelic series) in test [1]; 10.1 upbm affinity estimate (log intensity, higher = more binding, comparable within an allelic series) in test [2]; 9.86 upbm affinity estimate (log intensity, higher = more binding, comparable within an allelic series) in [3]; 9.81 upbm affinity estimate (log intensity, higher = more binding, comparable within an allelic series) in test [4]; 10.1 upbm affinity estimate (log intensity, higher = more binding, comparable within an allelic series) in test [5]; 9.89 upbm affinity estimate (log intensity, higher = more binding, comparable within an allelic series) in [6].
Consider CCCCACGG, for which the binding signal in [1] was 9.8 upbm affinity estimate (log intensity, higher = more binding, comparable within an allelic series); in test [2] it was 10.1 upbm affinity estimate (log intensity, higher = more binding, comparable within an allelic series); in [3], 9.68 upbm affinity estimate (log intensity, higher = more binding, comparable within an allelic series); in [4], 9.82 upbm affinity estimate (log intensity, higher = more binding, comparable within an allelic series); in test [5], 10 upbm affinity estimate (log intensity, higher = more binding, comparable within an allelic series); in [6] it was 9.88 upbm affinity estimate (log intensity, higher = more binding, comparable within an allelic series).
In the case of GCCCGGAC, the binding signal was 9.85 upbm affinity estimate (log intensity, higher = more binding, comparable within an allelic series) in test [1]; 9.01 upbm affinity estimate (log intensity, higher = more binding, comparable within an allelic series) in test [7]; 9.75 upbm affinity estimate (log intensity, higher = more binding, comparable within an allelic series) in test [3]; 9.48 upbm affinity estimate (log intensity, higher = more binding, comparable within an allelic series) in [8]; 9.68 upbm affinity estimate (log intensity, higher = more binding, comparable within an allelic series) in test [4]; 9.46 upbm affinity estimate (log intensity, higher = more binding, comparable within an allelic series) in test [9]. The binding signal in [10] was 9.5 upbm affinity estimate (log intensity, higher = more binding, comparable within an allelic series); in test [6], 9.88 upbm affinity estimate (log intensity, higher = more binding, comparable within an allelic series); in [11], 8.94 upbm affinity estimate (log intensity, higher = more binding, comparable within an allelic series).
Consider CAGGAAGG, for which the binding signal in test [1] was 9.86 upbm affinity estimate (log intensity, higher = more binding, comparable within an allelic series); in test [12], 9.25 upbm affinity estimate (log intensity, higher = more binding, comparable within an allelic series); in [13] it was 6.96 upbm affinity estimate (log intensity, higher = more binding, comparable within an allelic series); in test [3] it was 9.68 upbm affinity estimate (log intensity, higher = more binding, comparable within an allelic series); in test [14] it was 10.3 upbm affinity estimate (log intensity, higher = more binding, comparable within an allelic series); in test [4], 9.59 upbm affinity estimate (log intensity, higher = more binding, comparable within an allelic series). The binding signal in [15] is 10.4 upbm affinity estimate (log intensity, higher = more binding, comparable within an allelic series); in [6], 9.73 upbm affinity estimate (log intensity, higher = more binding, comparable within an allelic series); in test [16], 8.96 upbm affinity estimate (log intensity, higher = more binding, comparable within an allelic series); in test [17] it was 7.14 upbm affinity estimate (log intensity, higher = more binding, comparable within an allelic series).
Consider ACCTTCGC, for which the binding signal in [1] is 9.98 upbm affinity estimate (log intensity, higher = more binding, comparable within an allelic series); in test [18], 8.16 upbm affinity estimate (log intensity, higher = more binding, comparable within an allelic series); in test [19], 8.2 upbm affinity estimate (log intensity, higher = more binding, comparable within an allelic series); in test [3], 9.99 upbm affinity estimate (log intensity, higher = more binding, comparable within an allelic series); in test [4], 9.8 upbm affinity estimate (log intensity, higher = more binding, comparable within an allelic series); in test [6] it was 10.1 upbm affinity estimate (log intensity, higher = more binding, comparable within an allelic series).
For CAGATATC, the binding signal in test [20] is 11.1 upbm affinity estimate (log intensity, higher = more binding, comparable within an allelic series); in test [21], 11.1 upbm affinity estimate (log intensity, higher = more binding, comparable within an allelic series); in test [22], 10.8 upbm affinity estimate (log intensity, higher = more binding, comparable within an allelic series).
Regarding CCCGAGGG, the binding signal in test [1] is 9.81 upbm affinity estimate (log intensity, higher = more binding, comparable within an allelic series); in test [23] it was 9.47 upbm affinity estimate (log intensity, higher = more binding, comparable within an allelic series); in test [3], 9.62 upbm affinity estimate (log intensity, higher = more binding, comparable within an allelic series); in [24] it was 9.55 upbm affinity estimate (log intensity, higher = more binding, comparable within an allelic series); in test [25], 9.54 upbm affinity estimate (log intensity, higher = more binding, comparable within an allelic series); in test [4] it was 9.66 upbm affinity estimate (log intensity, higher = more binding, comparable within an allelic series). For the same sequence, the binding signal in test [26] was 9.61 upbm affinity estimate (log intensity, higher = more binding, comparable within an allelic series); in test [6] it was 9.77 upbm affinity estimate (log intensity, higher = more binding, comparable within an allelic series).
For CCGGCAGG, the binding signal in test [1] was 9.95 upbm affinity estimate (log intensity, higher = more binding, comparable within an allelic series); in test [2], 10.2 upbm affinity estimate (log intensity, higher = more binding, comparable within an allelic series); in test [3], 9.86 upbm affinity estimate (log intensity, higher = more binding, comparable within an allelic series); in test [27], 7.82 upbm affinity estimate (log intensity, higher = more binding, comparable within an allelic series); in test [4], 10 upbm affinity estimate (log intensity, higher = more binding, comparable within an allelic series); in test [5] it was 9.98 upbm affinity estimate (log intensity, higher = more binding, comparable within an allelic series). For the same sequence, the binding signal was 7.72 upbm affinity estimate (log intensity, higher = more binding, comparable within an allelic series) in test [28]; 7.79 upbm affinity estimate (log intensity, higher = more binding, comparable within an allelic series) in test [29]; 7.78 upbm affinity estimate (log intensity, higher = more binding, comparable within an allelic series) in test [30]; 9.96 upbm affinity estimate (log intensity, higher = more binding, comparable within an allelic series) in test [6]; 7.86 upbm affinity estimate (log intensity, higher = more binding, comparable within an allelic series) in test [31].
